Source: PubChem BioAssay AID485297 (National Center for Advancing Translational Sciences (NCATS), 2010)
Screen size: about 320,000 compounds; about 9,100 (2.8%) were called active. About 3% were inconclusive and are not listed. The call rests on the fitted dose curve; in most records, active means well fitted activation curve with a large enough effect; inconclusive means small, poorly fitted or top-dose-only effect; inactive means no such curve, though single readings can be large or run the other way. The entries come from a sample that favours actives as a whole.

Experiment: qHTS Assay for Rab9 Promoter Activators; further: nearly all actives have a fitted effect of over 60% in size; on activation, negative = inhibition: % of control where 0% means no effect
Conditions: Huh7 Rab9 promoter-luciferase reporter, luminescence, 24 h; series mostly up to 9.22 µM; activation, negative = inhibition: at the top concentration
Source text: NIH Chemical Genomics Center [NCGC] NIH Molecular Libraries Probe Production centers Network [MLPCN] MLPCN Grant: MH089537-01 Assay Submitter (PI): Yiannis A. Ioannou NCGC Assay Overview: Niemann Pick Type C (NPC) is a rare neurodegenerative lipidosis that is characterized by lipid storage in the endosomal/lysosomal system. Treatment modalities for this devastating disease are currently non-existent due to the severe obstacles associated with accessing the central nervous system with proteins or genes (Ioannou, 2000). We have developed a new paradigm, termed "Orphan Receptor Bypass Therapy" (ORByT), to address these disorders. This paradigm posits the existence of endogenous "suppressor" proteins whose expression can dramatically improve LSD pathogenesis. The goal is the identification/discovery of small chemical compounds that can modulate the expression of these proteins and provide a new treatment modality for these devastating disorders. One such protein whose overexpression reverses aspects of the NPC phenotype is Rab9. We have developed and optimized a cell based luciferase reporter assay in 1536 well format for the identification of up-regulators of the Rab9 promoter.
The Rab9 promoter is cloned in front of the luciferase reporter gene, therefore […] promoter activation results in luciferase expression. Frozen stock of the Rab9 promoter transfected Huh7 cells were obtained from the laboratory of Dr. Yiannis Ioannou (The Mount Sinai School of Medicine, New York, NY). Cells were propagated and maintained at NCGC in medium containing RPMI-1640 supplemented with 10% FBS, 2mM L-glutamine, and 50ug/ml penicillin/streptomycin. Cells were harvested in and plated for assays in OP-MEM I reduced-serum medium supplemented with 10% FBS. The Amplite luciferase reporter gene assay kit was purchased from ABD Bioquest and prepared/stored according to manufacturers recommendations. qHTS Assay Setup: 1.Dispensed 5ul of Huh7 cells stably expressing Rab9-luciferase at a density of 1500 cells per well 1536-well plates. 2.Incubate cells at 37C, 5% CO2, and 95% humidity for 2 hours. 3.Transferred 23nl per well of compound in DMSO solution. 4.Incubated at 37C, 5% CO2, and 95% humidity for 24 hours. 5.Dispensed 3ul per well of Amplite reagent(ABD Bioquest) per well. 6.Incubate at ambient for 10 minutes. 7.Read using the luminescence protocol on the ViewLux plate reader (Perkin Elmer).
Potency means the concentration at half of the fitted maximal effect.

activation, negative = inhibition, inactive:
CC1(NC(=O)CCS(=O)(=O)c2ccc(Cl)cc2)CCS(=O)(=O)C1 (centres undefined) -0.164%
Cc1nonc1C1CCCN1C(=O)c1cc(COc2cccc(C(F)(F)F)c2)on1 (centres undefined) 0.106%
COc1ccc(/C(O)=C2/C(=O)C(=O)N(c3nc(C)c(C)s3)C2c2ccco2)cc1 (centres undefined) 0.749%
c1ccc(CN2CCC(N=C3NN=C(c4ccc5c(c4)OCCO5)CS3)CC2)cc1 12.9%
COc1ccccc1C(=O)NCCC(=O)NC1=NCCS1 0.791%
C[C@H](NC(=O)c1ccccc1)C(=O)OCC(=O)c1c[nH]c2ccccc12 6.31%
C(=N/Nc1cc(N2CCOCC2)nc(N2CCOCC2)n1)/c1ccccc1 -0.95%
Nc1nnc(SCC(=O)NCC(=O)Nc2ccc(F)c(F)c2F)s1 -1.9%
COc1cc(OC)cc(C(=O)NCC(=O)N2CCCCCCC2)c1 1.42%
Cc1nn(Cc2ccccc2)c(C)c1C(=O)N1CCN(CC(=O)Nc2ccccc2Cl)CC1 -0.872%
CN(CC(=O)NCc1ccc(Cl)cc1)S(=O)(=O)c1cccs1 0.449%
CN(Cc1ccccn1)Cc1nc(-c2ccc(Cl)cc2)no1 -0.951%
Cc1ccc(C)c(NC(=O)C(c2ccccc2)N2CCN(CC(=O)NC3CC3)CC2)c1 (centres undefined) -2.84%
COCc1c(C(=O)OCC(=O)Nc2ccc(OC(F)F)cc2)oc2ccccc12 -0.02%
CC(C(=O)N(C)CC(=O)Nc1ccccc1C(F)(F)F)N1C(=O)c2ccccc2C1=O (centres undefined) 0.587%
CCOC(=O)c1c(CNCc2ccccc2F)c2sc(C)cc2n1C 2.34%
CC(=O)c1ccccc1NC(=O)C1CC(=O)N(c2ccc3c(c2)OCCO3)C1 (centres undefined) -0.721%
O=C(CCNS(=O)(=O)c1ccccc1)NCCSc1ccc(Br)cc1 -2.67%
O=C(OCC(=O)N1CCOCC1)c1ccc2ccccc2c1 23.1%
CCOC(=O)c1ccc(NC(=O)c2cccnc2)cc1 27.2%
CCOc1cccc(NC(=O)CC#N)c1 -2.84%
CSc1nnc2ccc(-c3ccc(C)cc3)nn12 11.7%
N=c1c2c(-c3ccccc3)c(-c3ccccc3)n(Cc3ccccc3)c2ncn1CCCO -18.6%
CCOc1ccc(NC(=O)CN(C)C(=O)Cn2c(=O)cnc3ccccc32)cc1OCC 3.18%
Cc1[nH]n(-c2cccc(Cl)c2)c(=O)c1-c1ccc(Cl)cc1 13.2%
COCCN(C(=O)CSCc1ccc(C)cc1)c1c(N)n(CC(C)C)c(=O)[nH]c1=O -0.278%
CN(CC(=O)Nc1ccc(F)c(F)c1F)C(=O)C1CC(=O)N(C2CCCC2)C1 (centres undefined) -3.87%
O=C(Nc1cccc(Cl)c1)Nc1nnc(-c2ccccc2)o1 -0.239%
O=C(Nc1ccccc1N1CCN(C(=O)c2ccccc2)CC1)c1ccc2c(c1)OCO2 -7.83%
COc1cc(C(c2c(NC(=O)c3ccco3)sc(C)c2C)N2CCOCC2)cc(OC)c1OC (centres undefined) 0.98%
CCn1c(SCC(=O)Nc2ccc3c(c2)OCCO3)nnc1-c1ccncc1 -6.01%
COc1ccc(N(CC(=O)NCCSCc2cccc(Cl)c2)S(C)(=O)=O)cc1 -0.778%
COc1ccc(S(=O)(=O)N2CCN(C(C)C(=O)Nc3ccc(C(C)C)cc3)CC2)cc1 (centres undefined) 1.47%
O=C(CSc1ccc(-c2ccco2)nn1)Nc1cccc(F)c1 -1.84%
CCOc1ccc(C(C)NC(=O)CN2C(=O)NC3(CCCCC3)C2=O)cc1OCC (centres undefined) -4.04%
CC(=O)/C(C)=N/O 3.38% [at 46.1 µM]
COc1ccc2c(c1)c(C(=O)N/N=C/c1cccs1)c(C)n2C -6.43%
Cc1noc(C)c1-c1ccc2ncnc(NC(C)c3ccco3)c2c1 (centres undefined) -2.48%
COc1ccc(S(=O)(=O)N2CCN(CC(=O)NCC3(N4CCOCC4)CCCCC3)CC2)cc1 -6.43%
CC(NC(=O)c1cccc(S(=O)(=O)N2CCc3ccccc3C2)c1)c1ccco1 (centres undefined) -7.93%
COc1ccc2sc(-c3ccc(N(C)C)cc3)c(C#CCO)c2c1 -2.43%
Clc1ccc(Cc2nnc(-c3cccs3)o2)cc1 23.6%
CSc1ccc(C#N)cc1NC(=O)c1cccc(Cl)c1 -1.51%

Potency, active:
Cc1ccc(-n2nc3cc(C)c(NC(=O)c4cccnc4)cc3n2)cc1 3550 nM
CCCCOc1ccc(-c2nnc(-c3ccco3)o2)cc1 1410 nM
COc1ccc(Nc2nc(-c3ccccc3)cs2)cc1 2510 nM
N/C(=N\OC(=O)c1ccc2c(c1)OCO2)c1ccc(Br)cc1 3980 nM
O=C(Nc1cccc(F)c1)NC1CCCCCCC1 3550 nM
Cc1cc(N/C=C\C(=O)c2ccc(Cl)c(Cl)c2)no1 2820 nM
COc1cccc(-c2nc3cc(C)ccc3o2)c1 3980 nM
COc1ccc(-c2csc(Nc3ccccn3)n2)cc1 282 nM
CC(C)(C)C(=O)Nc1ccc(-c2cn3cccnc3n2)cc1 3980 nM
CSCCNC(=O)c1ccc2nc(Cc3ccccc3F)oc2c1 2820 nM
O=C(Nc1ccccc1)c1cc2ccccc2[nH]1 2510 nM
